Data reported in PubChem BioAssay AID2662 (National Center for Advancing Translational Sciences (NCATS), 2010).
About 110 (0.038%) of roughly 290,000 compounds were called active. Another 3% or so got no clear call; they are omitted. The call rests on the fitted dose curve; in most records, active means well fitted inhibition curve with a large enough effect in the polarisation, with a control signal flat (not every such curve was filed as active); inconclusive means small, poorly fitted or top-dose-only effect, or effect the other way, or a change in a side signal; inactive means no such curve, though single readings can be large or run the other way; the % refers to the polarisation. The entries come from a sample that favours actives as a whole. Where a call stands in place of a potency, no number is given.

molecular target: Histone-lysine N-methyltransferase 2A (Homo sapiens) (UniProt Q03164); test: qHTS Fluorescence Polarization Assay for Inhibitors of MLL CXXC domain - DNA interaction; conditions: MLL-CXXC / FITC-HOXA9 DNA fluorescence polarization; series mostly up to 115 µM
Text: NIH Chemical Genomics Center [NCGC] NIH Molecular Libraries Probe Production centers Network [MLPCN] MLPCN Grant: DA027717-01A1 Assay Submitter (PI): John Bushweller NCGC Assay Overview: The MLL (Mixed Lineage Luekemia) gene is involved in chromosomal translocation that results in either acute lymphoid leukemia (ALL) or acute myeloid leukemia (AML). Chromasomal translocation of MLL gene is responsible for the fusion of N-terminal MLL to more than 60 different partner genes in frame. Many of the MLL partner genes contain transcription activation domains or function as transcriptional activators. Despite the heterogeneity of fusion partners, the N-terminus of MLL fusion proteins always consists of the N-terminal menin binding motif and the CXXC domain. The MLL-CXXC domain specifically recognizes unmethylated CpG sequences of the HOX-A gene. Disruption of the MLL-CXXC and HOX-A gene interaction leads to down regulation of HOX-A gene expression and may potentially reverse leukemogenesis. We have miniaturized and optimized an in-vitro assay to screen for inhibitors of the MLL-CXXC domain and HOX-A DNA interaction, which could have utility in MLL fusion leukemias.
The affinity purified MLL-CXXC domain, unlabeled HOX-A9 DNA strand, fluorescein (FLSN) labeled HOX-A9 DNA strand were kindly supplied by the laboratory of Dr. John Bushweller, University of Virginia. All reagents were stored in single use aliquots at -80C. Assay Reagents: Assay buffer: 50 mM TRIS-HCl pH 7.5, 50 mM NaCl, 1 mM DTT. Add 0.05% BSA prior to reaction setup. Assay Procedure: 1.Dispense 1 ul of a 7 uM MLL-CXXC solution prepared in assay buffer into column 1-48. 2.Transfer 23 nl of compounds and unlabeled HOX-A9 per well. 3.Incubate for 5 minutes at ambient. 4.Dispense 1ul of a 50 nM FLSN-HOX-A9 solution prepared in assay buffer into columns 1-48 5.Centrifuge for 30 seconds at 1000 RPM. 6.Incubate for 30 minutes at ambient. 7.Read using the Envision reader fluorescent polarization protocol.
Potency means the concentration at half of the fitted maximal effect.

Chain of Histone-lysine N-methyltransferase 2A (Homo sapiens) (Q03164 whole entry, looked up, the tested form may be a part): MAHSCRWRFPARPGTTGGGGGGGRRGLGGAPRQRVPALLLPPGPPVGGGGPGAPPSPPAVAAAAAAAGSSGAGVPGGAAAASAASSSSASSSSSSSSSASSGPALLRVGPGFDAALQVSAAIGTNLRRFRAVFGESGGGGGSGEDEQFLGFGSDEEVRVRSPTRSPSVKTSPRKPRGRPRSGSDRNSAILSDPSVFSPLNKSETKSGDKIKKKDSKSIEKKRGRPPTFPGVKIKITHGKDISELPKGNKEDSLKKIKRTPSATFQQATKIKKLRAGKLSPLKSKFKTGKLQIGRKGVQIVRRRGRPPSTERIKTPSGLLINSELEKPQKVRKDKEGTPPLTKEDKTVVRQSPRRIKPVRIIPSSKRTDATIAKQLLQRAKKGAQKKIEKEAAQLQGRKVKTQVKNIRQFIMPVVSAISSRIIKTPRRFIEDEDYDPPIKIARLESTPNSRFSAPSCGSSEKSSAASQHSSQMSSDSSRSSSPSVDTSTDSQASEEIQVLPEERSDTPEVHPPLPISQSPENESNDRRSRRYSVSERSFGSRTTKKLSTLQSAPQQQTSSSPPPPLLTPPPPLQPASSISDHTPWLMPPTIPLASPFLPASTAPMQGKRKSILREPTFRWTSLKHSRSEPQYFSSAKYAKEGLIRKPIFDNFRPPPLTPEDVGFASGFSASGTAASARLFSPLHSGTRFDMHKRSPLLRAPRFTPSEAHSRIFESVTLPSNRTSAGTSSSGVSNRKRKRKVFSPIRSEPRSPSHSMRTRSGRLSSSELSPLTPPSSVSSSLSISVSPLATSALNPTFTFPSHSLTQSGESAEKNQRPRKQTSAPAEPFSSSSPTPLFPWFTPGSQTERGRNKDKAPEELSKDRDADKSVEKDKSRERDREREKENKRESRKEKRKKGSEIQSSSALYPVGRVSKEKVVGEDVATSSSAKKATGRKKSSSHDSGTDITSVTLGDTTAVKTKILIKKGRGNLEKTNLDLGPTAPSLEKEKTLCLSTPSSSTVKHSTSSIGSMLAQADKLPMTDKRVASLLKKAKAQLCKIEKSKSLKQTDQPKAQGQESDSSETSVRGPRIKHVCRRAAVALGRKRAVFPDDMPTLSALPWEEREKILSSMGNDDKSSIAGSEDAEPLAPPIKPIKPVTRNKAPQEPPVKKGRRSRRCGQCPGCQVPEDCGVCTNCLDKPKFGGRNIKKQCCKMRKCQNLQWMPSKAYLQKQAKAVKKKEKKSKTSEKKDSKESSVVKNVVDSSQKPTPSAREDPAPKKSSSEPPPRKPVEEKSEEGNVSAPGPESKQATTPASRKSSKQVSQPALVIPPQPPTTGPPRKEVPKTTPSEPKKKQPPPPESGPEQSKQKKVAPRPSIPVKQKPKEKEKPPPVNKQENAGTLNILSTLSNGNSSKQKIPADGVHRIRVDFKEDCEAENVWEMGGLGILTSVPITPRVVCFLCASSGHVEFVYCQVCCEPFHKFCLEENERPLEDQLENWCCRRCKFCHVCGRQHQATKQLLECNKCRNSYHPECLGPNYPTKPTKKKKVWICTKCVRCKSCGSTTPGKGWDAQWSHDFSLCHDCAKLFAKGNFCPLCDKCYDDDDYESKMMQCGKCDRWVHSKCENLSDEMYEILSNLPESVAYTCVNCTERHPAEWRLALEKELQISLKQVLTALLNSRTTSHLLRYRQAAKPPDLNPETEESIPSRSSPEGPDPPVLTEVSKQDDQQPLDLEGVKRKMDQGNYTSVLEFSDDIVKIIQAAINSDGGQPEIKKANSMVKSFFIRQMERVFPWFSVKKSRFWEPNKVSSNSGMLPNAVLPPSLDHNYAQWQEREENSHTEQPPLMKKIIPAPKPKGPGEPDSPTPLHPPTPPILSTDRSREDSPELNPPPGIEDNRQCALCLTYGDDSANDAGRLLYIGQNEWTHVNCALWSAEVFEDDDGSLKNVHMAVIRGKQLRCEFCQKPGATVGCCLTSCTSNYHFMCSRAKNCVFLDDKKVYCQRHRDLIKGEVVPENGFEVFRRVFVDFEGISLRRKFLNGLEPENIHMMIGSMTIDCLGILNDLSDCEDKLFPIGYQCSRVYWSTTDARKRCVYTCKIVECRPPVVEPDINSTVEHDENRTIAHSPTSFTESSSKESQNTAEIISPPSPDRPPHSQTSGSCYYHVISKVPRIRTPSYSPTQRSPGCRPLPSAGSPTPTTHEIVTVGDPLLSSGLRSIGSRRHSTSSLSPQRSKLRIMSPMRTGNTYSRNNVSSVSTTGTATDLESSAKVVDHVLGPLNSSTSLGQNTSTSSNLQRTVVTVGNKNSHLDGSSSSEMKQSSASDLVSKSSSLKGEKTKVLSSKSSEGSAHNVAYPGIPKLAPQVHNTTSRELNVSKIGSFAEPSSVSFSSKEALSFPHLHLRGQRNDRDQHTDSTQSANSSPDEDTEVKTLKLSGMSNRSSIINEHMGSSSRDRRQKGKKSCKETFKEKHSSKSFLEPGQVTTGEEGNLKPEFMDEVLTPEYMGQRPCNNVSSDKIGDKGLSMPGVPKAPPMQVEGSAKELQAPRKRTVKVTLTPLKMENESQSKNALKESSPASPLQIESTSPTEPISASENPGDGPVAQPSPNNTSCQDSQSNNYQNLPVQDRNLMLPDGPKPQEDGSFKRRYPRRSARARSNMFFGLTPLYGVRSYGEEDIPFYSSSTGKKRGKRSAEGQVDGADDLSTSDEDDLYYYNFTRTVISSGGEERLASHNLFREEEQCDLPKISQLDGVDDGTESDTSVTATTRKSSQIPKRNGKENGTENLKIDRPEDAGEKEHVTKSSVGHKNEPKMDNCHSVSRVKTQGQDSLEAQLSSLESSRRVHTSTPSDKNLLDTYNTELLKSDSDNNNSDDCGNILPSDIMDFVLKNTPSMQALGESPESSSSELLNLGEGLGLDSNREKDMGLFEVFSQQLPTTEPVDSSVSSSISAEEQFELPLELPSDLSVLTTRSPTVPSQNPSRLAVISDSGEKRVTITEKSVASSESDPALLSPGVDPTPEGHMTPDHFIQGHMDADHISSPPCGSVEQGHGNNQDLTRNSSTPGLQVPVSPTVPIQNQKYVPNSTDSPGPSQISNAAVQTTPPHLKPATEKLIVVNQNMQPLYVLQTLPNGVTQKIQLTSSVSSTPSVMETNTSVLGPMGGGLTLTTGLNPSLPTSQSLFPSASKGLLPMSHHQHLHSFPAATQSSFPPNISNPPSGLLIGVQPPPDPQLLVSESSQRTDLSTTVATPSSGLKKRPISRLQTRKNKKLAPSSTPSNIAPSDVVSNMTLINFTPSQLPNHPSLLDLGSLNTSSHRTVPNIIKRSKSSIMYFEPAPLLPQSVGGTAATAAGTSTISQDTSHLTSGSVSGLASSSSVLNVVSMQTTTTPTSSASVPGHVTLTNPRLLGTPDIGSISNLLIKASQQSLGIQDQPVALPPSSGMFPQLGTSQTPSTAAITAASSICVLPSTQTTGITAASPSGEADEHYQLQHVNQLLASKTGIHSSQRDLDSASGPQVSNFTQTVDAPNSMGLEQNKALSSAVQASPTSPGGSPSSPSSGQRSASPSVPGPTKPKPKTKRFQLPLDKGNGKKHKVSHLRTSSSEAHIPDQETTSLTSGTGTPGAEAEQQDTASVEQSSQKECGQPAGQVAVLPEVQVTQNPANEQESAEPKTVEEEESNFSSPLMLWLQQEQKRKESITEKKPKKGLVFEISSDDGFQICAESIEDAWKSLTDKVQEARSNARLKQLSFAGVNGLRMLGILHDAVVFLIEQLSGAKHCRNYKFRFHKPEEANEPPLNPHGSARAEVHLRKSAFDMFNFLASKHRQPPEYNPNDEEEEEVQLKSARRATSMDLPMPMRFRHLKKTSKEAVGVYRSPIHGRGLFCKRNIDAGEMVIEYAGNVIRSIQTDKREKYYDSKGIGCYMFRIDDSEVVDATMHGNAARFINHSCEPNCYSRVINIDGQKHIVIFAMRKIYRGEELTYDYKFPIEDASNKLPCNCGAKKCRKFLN

Row | Structure (SMILES) | Potency
1 | CN1CCCC(=C(c2cccs2)c2cccs2)C1 | inactive
2 | CCOC(=O)C(NS(=O)(=O)c1ccc(C)cc1)(C(F)(F)F)P(=O)(OCC(C)C)OCC(C)C (stereo not given) | inactive
3 | CC(C)COC(=O)n1c(=O)oc2ccc(S(=O)(=O)N3CCCCC3)cc21 | inactive
4 | COC([CH2][Hg])CNC(=O)c1ccccc1OCC(=O)O (stereo not given) | inactive
5 | O=C(OCC1O[C@@H](OC(=O)c2cc(O)c(O)c(O)c2)[C@@H](OC(=O)c2cc(O)c(O)c(O)c2)[C@@H](OC(=O)c2cc(O)c(O)c(O)c2)[C@@H]1OC(=O)c1cc(O)c(O)c(O)c1)c1cc(O)c(O)c(O)c1 (stereo not given in full) | 31.6 µM (active)
